{
  "source": "ChEMBL document CHEMBL4513216",
  "about": "“Probing the Open Global Health Chemical Diversity Library for Multistage-Active Starting Points for Next-Generation Antimalarials” (ACS Infect Dis, 2020)",
  "note": "The whole screen tested about 65,000 compounds, of which about 2,100 (3.2%) showed an effect of 50% or more. The median lay at about -52%. The list comes from a sample in which strong results are over-represented; it also holds similar structures and randomly drawn compounds.",
  "data": [
    {"test_system": "Plasmodium falciparum", "assay": "Screen against P. falciparum Asexual Blood Stage (ABS), at 5uM", "type": "functional, Dd2", "conditions": "tested at 5 uM", "units": {"INHIBITION": "%"}, "values": [
      {"smiles": "Fc1ccc(-n2cccn2)c(CN2CCCCC2CCn2ccnc2)c1", "note": "(configuration not stated)", "INHIBITION": 7.69},
      {"smiles": "CN(C)S(=O)(=O)N1CC[C@]2(O)CCN(CCCc3cccnc3)C[C@@H]2C1", "INHIBITION": -62.2},
      {"smiles": "Cn1ccnc1CN1CCC2(CC1)CN(Cc1cccnc1)C(=O)CO2", "INHIBITION": -38.8},
      {"smiles": "CC(Nc1ncnc2c1CCNCC2)c1nc2c(s1)CCCC2", "note": "(configuration not stated)", "INHIBITION": 9.93},
      {"smiles": "CCC(CNC(=O)c1cncc(Br)c1)N1CCc2ccccc2C1", "note": "(configuration not stated)", "INHIBITION": 66.9},
      {"smiles": "N#CCCN(C(=O)CN1CCCC1C1CCCCC1)c1ccccc1", "note": "(configuration not stated)", "INHIBITION": 52.2},
      {"smiles": "CC(C)Nc1ncnc2c1CCN(C(=O)N1CCOCC1)CC2", "INHIBITION": -114},
      {"smiles": "O=C1NCC2(CCCN(Cc3ccc(F)cc3)C2)Oc2ccccc21", "note": "(configuration not stated)", "INHIBITION": -41},
      {"smiles": "CN1CCC(c2cncc(-c3cccc(Cl)c3)n2)CC1", "INHIBITION": 54.5},
      {"smiles": "CN(C)CCN(Cc1ccc(Cl)cc1)C(=O)c1ccn(C)c(=O)c1", "INHIBITION": -73.6},
      {"smiles": "O=C(Cc1ccccc1)NCCNCc1cccc(O)c1", "INHIBITION": 6.4},
      {"smiles": "O=C(CCc1ccccn1)N1CCCC(n2cncn2)C1", "note": "(configuration not stated)", "INHIBITION": -46.3},
      {"smiles": "CN1CCCC1CNC(=O)CCCOc1ccc(F)cc1", "note": "(configuration not stated)", "INHIBITION": 48.7},
      {"smiles": "Nc1ncc(-c2ccc(Cl)cc2)c(C2CCCNC2)n1", "note": "(configuration not stated)", "INHIBITION": 48.9},
      {"smiles": "O=C(O)c1cc(S(=O)(=O)Nc2ccc(F)cc2F)cc2c1OCCO2", "INHIBITION": -20.9},
      {"smiles": "COc1ccccc1C1CNCCN1C(C)=O", "note": "(configuration not stated)", "INHIBITION": -43.1},
      {"smiles": "CCN(CC)c1ccc2ccc(C(=O)N3CCCCO3)cn12", "INHIBITION": 44.7},
      {"smiles": "Cc1cccc(C)c1Oc1ncccc1CNC(=O)C1COC(=O)N1", "note": "(configuration not stated)", "INHIBITION": -180},
      {"smiles": "O=C(c1cccc(Cn2ccnc2)c1)N1CCCC(n2ccnc2)C1", "note": "(configuration not stated)", "INHIBITION": -59.1},
      {"smiles": "O=C1N[C@@H]2CCN(C(=O)C3CCC3)[C@@H]2C(=O)N1c1ccc(F)cc1", "INHIBITION": 32},
      {"smiles": "CCC1CN(C)c2ccccc2CN1C(=O)Nc1cccc(F)c1", "note": "(configuration not stated)", "INHIBITION": -107},
      {"smiles": "O=C(Cc1ccon1)N1CCN(c2ccc(F)cc2Cl)CC1", "INHIBITION": -28.3},
      {"smiles": "CC(C)c1ccc(CN2CCC(CNS(=O)(=O)C3CC3)C2)cc1", "note": "(configuration not stated)", "INHIBITION": 59.4},
      {"smiles": "O=C1N[C@@H]2CCN(C(=O)C3CCCC3)[C@@H]2C(=O)N1c1ccc(F)cc1", "INHIBITION": 56.1},
      {"smiles": "Cc1nc(C2CCCNC2)cc(N(C)CCc2ccccc2)n1", "note": "(configuration not stated)", "INHIBITION": 53.5},
      {"smiles": "Cc1ccc(O)c(CN(CCCn2ccnc2)Cc2ccc(C)s2)c1", "INHIBITION": 43},
      {"smiles": "O=C(C1CCC1)N1CCC(C2CCN(Cc3ccc(Cl)cc3)C2)CC1", "note": "(configuration not stated)", "INHIBITION": 65.6},
      {"smiles": "CO[C@@H]1CCN(Cc2cccs2)[C@H]1Cc1ccncc1", "INHIBITION": -27.7},
      {"smiles": "CNC(=O)[C@H]1C[C@H]2CN(C(=O)NC(C)C)C[C@@H]1O2", "INHIBITION": -50},
      {"smiles": "COCCO[C@H]1CCN(Cc2ccoc2)[C@H]1Cc1cccnc1", "INHIBITION": -10.4},
      {"smiles": "Cn1ccnc1CN1CCCN(C(=O)CC(C2CC2)C2CC2)CC1", "INHIBITION": -16.7},
      {"smiles": "CC(C)CN1C(=O)C[C@@H]2[C@@H]1CCN2Cc1cccc(C#N)c1", "INHIBITION": -105},
      {"smiles": "O=C(C1=COCCO1)N1CC(Oc2nc3c(C(F)(F)F)cccc3s2)C1", "INHIBITION": -41.7},
      {"smiles": "CC1(C)CN(CCC(=O)NCc2cccc(Cl)c2)CC[C@]1(C)O", "INHIBITION": 53.1},
      {"smiles": "CCc1nc(C2CCCN2CC(=O)NCCOc2ccccc2)no1", "note": "(configuration not stated)", "INHIBITION": 58.6},
      {"smiles": "Cc1ccc(S(=O)(=O)c2ncccc2CN2CCN(CCO)CC2)cc1", "INHIBITION": -44.3},
      {"smiles": "c1nc(N2CCOCC2)ncc1-c1cncn1CCCN1CCCCC1", "INHIBITION": -102},
      {"smiles": "COc1ccsc1C(=O)N1CCCC(n2cncn2)C1", "note": "(configuration not stated)", "INHIBITION": -121},
      {"smiles": "Cc1csc(C(=O)N2CC(S(=O)(=O)C3CCCCC3)C2)c1", "INHIBITION": -52},
      {"smiles": "Cc1nc(CN2CCCN(C(=O)c3cccnc3O)CC2)cs1", "INHIBITION": 49.4},
      {"smiles": "CNC(=O)c1nc(COc2ccc3c(c2)OCO3)no1", "INHIBITION": -139},
      {"smiles": "Clc1cc(NCc2nccs2)nc2[nH]ccc12", "INHIBITION": -72},
      {"smiles": "Cc1cc(=O)n2nc(Oc3ccc(F)c(F)c3)sc2n1", "INHIBITION": -13.2},
      {"smiles": "Cc1nn(C)c(N2CCOCC2)c1CNCc1ccnn1C", "INHIBITION": -222},
      {"smiles": "Cc1c(NC(=O)N(C)CCO)cccc1OC1CCCC1", "INHIBITION": -65.2},
      {"smiles": "COC(=O)c1cccn1C1CCN(Cc2ccccc2)CC1", "INHIBITION": -122},
      {"smiles": "CC1CCCN(CCNC(=O)c2ccn(-c3cccc(F)c3)n2)C1", "note": "(configuration not stated)", "INHIBITION": 68},
      {"smiles": "CN(Cc1ccc(F)cc1F)Cc1cc2c(cc1Br)OCCO2", "INHIBITION": -30.1},
      {"smiles": "CN1CCCC(CCCc2cccnc2)(C(N)=O)C1", "note": "(configuration not stated)", "INHIBITION": -103},
      {"smiles": "N#Cc1cccc(NC(=O)C2CCCN2c2nccs2)c1", "note": "(configuration not stated)", "INHIBITION": 58.1},
      {"smiles": "Cc1cnn(C2CN(CCOc3cccc(C#N)c3)C2)c1", "INHIBITION": -128},
      {"smiles": "CC(C)N(C)C(=O)C1CCN(Cc2cnc3ccccn23)CC1", "INHIBITION": -38.4},
      {"smiles": "O=C1NCC2(CCCN(CCc3ccccc3)C2)Oc2ccccc21", "note": "(configuration not stated)", "INHIBITION": 51.7},
      {"smiles": "CN(C)C[C@@H]1CCC[C@@H]2CN(c3cccnc3)C[C@@H]21", "INHIBITION": 56.4},
      {"smiles": "CC(C)(O)CN1CCN(C(=O)c2ccc(Cl)c3cccnc23)CC1", "INHIBITION": -2.98},
      {"smiles": "N#Cc1ccc(CN2CC3(CCCCN3c3cccnc3)CC2=O)cc1", "note": "(configuration not stated)", "INHIBITION": 7.75},
      {"smiles": "Cc1nccn1CCCn1cncc1-c1ccc2c(c1)CC(C)N2C", "note": "(configuration not stated)", "INHIBITION": 49.8},
      {"smiles": "c1ncc2c(n1)CN(Cc1nc(-c3ccsc3)no1)CC2", "INHIBITION": -41.7},
      {"smiles": "COc1ccc(CNC2CCN(c3ccccc3)C2)cc1O", "note": "(configuration not stated)", "INHIBITION": 40.9},
      {"smiles": "CCc1cnc(CN(C)C(=O)Nc2cnn(CC3CCCO3)c2)s1", "note": "(configuration not stated)", "INHIBITION": -48.8},
      {"smiles": "CC(C)(CNC(=O)CCOc1cccc(F)c1)C(N)=O", "INHIBITION": -172},
      {"smiles": "COCCN1CCC(CNC(=O)c2cc(Cl)c[nH]2)CC1", "INHIBITION": -2.76},
      {"smiles": "Cc1ccc(C(=O)O)c(N2Cc3cnc(C(C)(C)C)nc3C2)n1", "INHIBITION": -21.3},
      {"smiles": "COCCN1C[C@@H]2CN(C(=O)[C@H]3CCCO3)C[C@@H]2C1=O", "INHIBITION": -135},
      {"smiles": "CN1CCCCc2c1nc1c(c2N)CCCC1", "INHIBITION": 63.8},
      {"smiles": "CN([C@@H]1CC[C@@H](N2CCOCC2)[C@@H]1O)S(=O)(=O)c1ccccc1", "INHIBITION": -97.1},
      {"smiles": "Cc1ccccc1C1(C(=O)NCCN2CCCCC2C)CCOCC1", "note": "(configuration not stated)", "INHIBITION": 28.2}
    ]}
  ]
}
